# Screen size: about 310,000 compounds; about 14,000 (4.5%) showed an effect of 50% or more. The effect is printed as a negative number. For the sample, strong results were picked, then their nearest neighbours and some compounds at random.
# Target: human ether-à-go-go-related gene (hERG) potassium channel (human, UniProt Q12809)
# Assay: primary screen, population patch clamp on CHO cells stably expressing hERG; higher = less effect of the substance
# 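Also: peak tail current of the secondary pulse compared with the same well before compound.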
# human ether-à-go-go-related gene (hERG) potassium channel, sequence (Q12809 whole entry, looked up): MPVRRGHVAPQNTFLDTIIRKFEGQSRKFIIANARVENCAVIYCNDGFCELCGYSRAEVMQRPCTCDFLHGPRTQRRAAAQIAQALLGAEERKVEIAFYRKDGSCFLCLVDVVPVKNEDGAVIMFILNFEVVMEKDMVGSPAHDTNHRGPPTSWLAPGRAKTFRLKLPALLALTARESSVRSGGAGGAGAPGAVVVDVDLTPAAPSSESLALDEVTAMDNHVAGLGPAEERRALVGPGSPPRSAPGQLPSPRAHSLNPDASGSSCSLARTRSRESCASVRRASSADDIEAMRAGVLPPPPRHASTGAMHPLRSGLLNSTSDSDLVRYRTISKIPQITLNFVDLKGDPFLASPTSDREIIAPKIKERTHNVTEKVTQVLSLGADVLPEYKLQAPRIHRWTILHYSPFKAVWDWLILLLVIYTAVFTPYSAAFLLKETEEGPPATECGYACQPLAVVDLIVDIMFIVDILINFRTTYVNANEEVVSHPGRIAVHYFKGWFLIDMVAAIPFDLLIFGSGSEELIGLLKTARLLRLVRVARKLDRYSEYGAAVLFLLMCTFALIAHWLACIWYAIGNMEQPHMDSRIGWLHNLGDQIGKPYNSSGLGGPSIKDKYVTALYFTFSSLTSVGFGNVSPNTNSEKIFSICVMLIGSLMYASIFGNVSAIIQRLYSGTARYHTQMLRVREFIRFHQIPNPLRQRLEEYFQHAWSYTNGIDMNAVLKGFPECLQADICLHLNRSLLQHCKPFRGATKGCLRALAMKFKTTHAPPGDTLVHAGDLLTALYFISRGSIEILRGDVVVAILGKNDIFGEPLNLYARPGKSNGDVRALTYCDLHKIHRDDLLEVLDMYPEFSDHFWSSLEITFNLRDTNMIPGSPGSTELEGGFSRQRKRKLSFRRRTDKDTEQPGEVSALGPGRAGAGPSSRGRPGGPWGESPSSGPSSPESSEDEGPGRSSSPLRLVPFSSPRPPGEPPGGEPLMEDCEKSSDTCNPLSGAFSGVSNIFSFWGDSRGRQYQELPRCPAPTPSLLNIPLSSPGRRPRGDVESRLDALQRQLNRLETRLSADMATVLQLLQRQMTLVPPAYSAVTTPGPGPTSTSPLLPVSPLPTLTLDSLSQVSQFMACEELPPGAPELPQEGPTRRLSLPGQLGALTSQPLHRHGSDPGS
row,Compound,"hERG current change (%, negative = inhibition) at 10uM [%]"
1,Cc1oc(-c2ccc(Cl)cc2)nc1CN1CCC(C(=O)N2CCN(Cc3ccccc3)CC2)CC1,-69.1
2,O=C(CSc1ccc2nnc(-c3ccccc3)n2n1)N1CCCc2ccccc21,-62.7
3,Cn1c(=O)c2c(ncn2CC(=O)OCc2ccccc2)n(C)c1=O,-6.21
4,CCN(CCNC(=O)C1CCCN(Cc2nc(-c3ccc(OC)cc3)oc2C)C1)c1ccccc1 (stereo not shown),-28.1
5,COCCCn1c(SCC(=O)O)nc2cc(OC)c(OC)cc2c1=N,9.07
6,Cn1c(SCc2nc3ccccc3s2)nnc1-c1cccs1,-36
7,CCOC(=O)C1(CCOc2ccccc2)CCN(Cc2ccc(C(=O)OC)cc2)CC1,-49.9
8,COc1cccc(C2C3=C(Nc4[nH]n(-c5ccccc5)c(=O)c42)c2ccccc2C3=O)c1 (stereo not shown),9.64
9,CC12CCC(C(=O)Nc3nc4ccccc4s3)(OC1=O)C2(C)C (stereo not shown),2.26
10,CC(C)[C@H](NC(=O)c1c(F)cccc1F)C(=O)N1CCN(c2ccc(F)cc2)CC1,-54.2
11,Cc1ccc(NC(=S)N(CCCN2CCOCC2)Cc2cccnc2)cc1C,7.44
12,Cc1ccc(C)c(OCc2cc(C(=O)N3CCN(c4cnccn4)CC3)no2)c1,-81.7
13,Cc1ccccc1N=CC=C1OC(C)(C)C(C)(C)O1,-1.54
14,O=C(Nc1ccc(Br)cc1)C1C2C=CC3(O2)C1C(=O)N(CCN1CCOCC1)C3C(=O)NC1CCCCC1 (stereo not shown),-3.6
15,Cc1ccc(C)c(N2CCN(C(=O)CCCOc3cc(=O)n(C)c4ccccc34)CC2)c1,-40.8
16,Cc1ccc(-c2cnc(NC(=O)CCC(=O)N3CCCCC3)n2C)cc1,-6.45
17,CCCCCc1cc(=O)oc2c(C(CCN(CC)CC)c3ccc(N(C)C)cc3)c(OC)cc(OC)c12 (stereo not shown),-33.6
18,CN1CCC(=C(c2ccccc2)c2ccc(Br)cc2)CC1.Cl,-68.3
19,COc1ccc2oc(=O)c(C(=O)NCC3CCCO3)cc2c1 (stereo not shown),3.67
20,Cl.Nc1nc(N2CCN(C(=O)c3ccco3)CC2)nc2ccc(Br)cc12,-59.5
21,Cc1ccc(Cl)cc1NC(=S)N(CCCN1CCOCC1)Cc1ccco1,-28.5
22,CC(=O)N1c2ccc(S(=O)(=O)N3CCCC3C(=O)NCc3ccccc3Cl)cc2CC1C (stereo not shown),-40
23,O=C(N/N=C/c1ccc(O)cc1)c1ccc(COc2cc(Cl)ccc2Cl)o1,7.07
24,CN(C)c1cc(-c2ccc(Cl)cc2Cl)oc(=O)c1Cl,0.166
25,COCCNC(=O)C(OC(=O)C1=Cc2ccccc2OC1)C(C)C (stereo not shown),10.3

row,Compound,"hERG current change (%, negative = inhibition) at 10uM [%]"
1,COc1cc(C)c(Br)cc1S(=O)(=O)N1CCCC1,-22.1
2,Cc1ccccc1NC(=O)CN1C(=O)NC(C)(c2ccc3c(c2)OCO3)C1=O (stereo not shown),9.53
3,CC(NC(=O)c1ccccc1Cl)c1ccc(-n2ccnc2)cc1 (stereo not shown),-34.2
4,CC(C)Cc1ccc(C(=O)Nc2ccc(Cc3ccncc3)cc2)o1,-57.6
5,OC1(C(F)(F)F)CC(c2ccc3ccccc3c2)=NO1 (stereo not shown),4.45
6,CCn1nc(C)c(NC(=O)c2ccc(Cl)cc2)c1C,5.72
7,C/C(=N/OCc1ccc(Br)cc1)c1ccccn1,6.29
8,C=CCOc1cccc(C2C(C(=O)c3ccc(C)o3)=C(O)C(=O)N2CCCn2ccnc2)c1 (stereo not shown),9.13
9,O=C(CN1CCN(Cc2ccccc2Cl)CC1)N/N=C/C=C/c1ccco1,-68.5
10,Cc1nn(-c2ccccc2)c(C)c1C(=O)OCC(=O)N1CCN(S(=O)(=O)c2ccccc2)CC1,-11
11,CCOC(=O)c1cn(CC)c2cc(F)c(F)cc2c1=O,3.48
12,CCc1nnc(SCc2cn3c(C)cc(C)nc3n2)n1N,13.5
13,COc1ccc(NC(=S)NCc2ccco2)c(OC)c1,-2.08
14,CCN(CC)S(=O)(=O)c1cc(C(=O)Nc2cc(C)on2)c(Cl)cc1Cl,12.3
15,O=C(CN1CCC(n2nnc3cc(F)ccc32)CC1)NCCc1ccccc1,-41.5
16,CS(=O)(=O)Nc1ccc(C(=O)N2CCCCC2)cc1,-3.35
17,CCCOP(=O)(OCCC)C(Nc1ccc(C(C)C)cc1)c1ccc([N+](=O)[O-])cc1 (stereo not shown),3.7
18,CCC[N+](CC#Cc1ccccc1)(CCC)CC(=O)c1ccc(Cl)cc1,-67.4
19,CCc1noc(C)c1C(=O)Nc1ccc(Cl)c(S(=O)(=O)N2CCCCC2)c1,-71.2
20,CCCCOC(=O)Cn1c(=O)n(CC(=O)OCCCC)c2cc(C)ccc21,-69.4
21,CCC1(c2ccccc2)NC(=O)N(CC(=O)Nc2ccc3c(c2)OCO3)C1=O (stereo not shown),-6.09
22,CN(C)CCCNC(=S)Nc1ccc(Br)cc1,-11.6
23,CCn1nc(C)cc1C(=O)N1CCCC(C(=O)c2ccc(Oc3ccccc3)cc2)C1 (stereo not shown),-9.04
24,CCOc1ccccc1NC(C)C(=O)Nc1cc(C(F)(F)F)ccc1N1CCOCC1 (stereo not shown),-6.23
25,CCc1ccc(NC(=S)NCC2CCCN2CC)cc1 (stereo not shown),-32.2

row,Compound,"hERG current change (%, negative = inhibition) at 10uM [%]"
1,O=C(O)c1ccc(N=Cc2c(O)[nH]c(=O)[nH]c2=O)cc1,8.59
2,COc1cc(N/C=C2\CC(=O)NC(C)=C2C#N)cc(OC)c1OC,19.6
3,O=C(CN1C(=O)NC2(CCCCCC2)C1=O)NCCc1ccccc1,1.14
4,CCCn1c(N)c(C(=O)CN(C)CC(=O)Nc2c(Cl)cccc2Cl)c(=O)[nH]c1=O,-9.48
5,CC(C)c1nc(SCc2ccccn2)c2c(=O)n(C)c(=O)n(C)c2n1,5.32
6,CNc1c([N+](=O)[O-])cnn1-c1cccc(Cl)n1,14.4
7,COC1CCN(C(=O)c2ccc(OC3CCN(CCc4ccccc4)CC3)cc2)CC1,-29.8
8,CC(Oc1ccc(C#N)cc1)C(=O)NC1CCCC1 (stereo not shown),-12.9
9,O=C(CN1C(=O)S/C(=C\c2ccccc2Cl)C1=O)NCCCn1ccnc1,-44.5
10,COc1ccc(C(=O)NCc2ccccc2OC)cc1,-10.3
11,Cc1ccc2c(c1)N(CC(=O)N1CCCC1)C(=O)C(C)O2 (stereo not shown),19.4
12,CC(C)(C)c1ccc(OCC(O)CN2CCc3ccccc3C2)cc1.Cl (stereo not shown),-50.3
13,CCCC(=O)c1ccc(N2CCN(C(=O)c3ccccc3)CC2)c(F)c1,-66.7
14,CCOc1ccc(N(C)S(=O)(=O)c2ccc3[nH]cc(C(=O)NCCCOC)c(=O)c3c2)cc1,3.51
15,Clc1ccc2nc(C3CCN(Cc4nnnn4C4CCCCC4)CC3)[nH]c2c1,-59.2
16,Cc1ccccc1NC(=O)NNC(=O)OC(C)(C)C,-6.37
17,Cc1cccc(C)c1NC(=O)C1(N(Cc2ccco2)C(=O)CC2NC(=O)NC2=O)CCCCC1 (stereo not shown),7.25
18,FC(F)Oc1ccc(NC(=S)NCC2COc3ccccc3O2)cc1 (stereo not shown),-5.83
19,CC1CCN(C(=O)C2CCCCN2S(=O)(=O)c2cccc([N+](=O)[O-])c2)CC1 (stereo not shown),1.35
20,Cc1c(CC(=O)N2CCN(C(=O)C3COc4ccccc4O3)CC2)c(=O)oc2c(O)c(O)ccc12 (stereo not shown),-0.208
21,CCO.CCOC(=O)c1c(-c2ccccc2)oc2ccc(OC(C)C(=O)O)cc12 (stereo not shown),-15
22,CCn1cc(C(=O)NCc2ccco2)c2cc(OC)c(OC)cc2c1=O,-20.9
23,CN=C1c2cc3cc(OC)ccc3n2CCN1C.Cl,-53
24,O=[N+]([O-])c1ccc(C23CC4CC(CC(O)(C4)C2)C3)cc1,-37.8
25,Cl.Clc1ccc(OCc2nnc(SCCN3CCCCC3)n2Cc2ccco2)cc1,-75.9

row,Compound,"hERG current change (%, negative = inhibition) at 10uM [%]"
1,CCN(CC)CCCn1c(=S)[nH]c2cc(C(=O)OC)ccc2c1=O,-33
2,CCOC(=O)N1CCC(NC(=O)c2cc(-c3ccc(F)cc3)[nH]c2C)CC1,-0.721
3,CCn1c(SCC(=O)Nc2ccc(OC)cc2)nc2nc3c(cc2c1=O)CCCC3,-62.6
4,CCc1ccc2oc(-c3ccc(NC(C)=O)cc3)nc2c1,10.7
5,CCOC(=O)N1CCN(C(=O)c2ccc3nc(-c4ccccc4)c(-c4ccccc4)nc3c2)CC1,-54.6
6,O=C(c1cc(-c2ccccc2)on1)N1CCCc2ccccc21,-18.1
7,CCc1[nH]nc(C(=O)N2CCCC(N3CCN(c4ccccc4C)CC3)C2)c1C (stereo not shown),-23.8
8,COc1cccc(C(=O)c2c[nH]c(C(=O)NCCCN(C)C)c2)c1,-4.75
9,CCNC(=O)N(CCOC)CC1CCCN(C2Cc3ccccc3C2)C1 (stereo not shown),-22.9
10,Cc1cccc(NC(=O)/C(=C\c2cccs2)NC(=O)c2ccccc2)c1,-51.7
11,NNC(=O)c1sc2nc(N3CCOCC3)c3c(c2c1N)CCCC3,11
12,O=C(c1ccco1)N1CCCSC1=Nc1ccccc1,12
13,CCN(CC)c1ccc(CNc2nc3ccccc3n2C(C)C)cc1,1.88
14,O=C(Nc1cnn(Cc2ccccc2)c1)c1nc2ncccn2n1,6.14
15,CCOC(=O)C(C)Sc1nc2ccccc2c(=O)n1CC (stereo not shown),-22.4
16,COC(=O)c1ccc(C(=O)OC)c(NC(=O)C2CC2)c1,-68.9
17,Cc1ccc(C)c(OCC(O)CN2C(C)CCCC2C)c1.Cl (stereo not shown),-67.9
18,CC1(C)CC(=O)C=C(NNC(=O)C2CCCCC2)C1,8.47
19,CCOc1ccc(CCNC(=O)CN2C(=O)COc3ccc(S(=O)(=O)N4CCOCC4)cc32)cc1,-6.84
20,Cl.O=C(c1cccc(S(=O)(=O)N2CCCC2)c1)N1CCN(Cc2ccccc2)CC1,-14.2
21,COCCn1c(N)c(C(=O)NCC2CCCO2)c2nc3ccccc3nc21 (stereo not shown),-7.66
22,Cl.O=[N+]([O-])c1ccc(N2CCCNCC2)c2ncccc12,-64.8

# — paper PMC4336329 (PLoS ONE, 2015)
